A short description of assay [1]: ACEA_ER_80hr: ACEA Biosciences xCELLigence Real-Time Cell Analysis on Estrogen Receptor Agonism for Proliferation (AID 2282667; active = hit-call score of the fitted dose curve at least 0.9, where 1 is the maximum). The conditions noted are these: T47D proliferation, impedance (xCELLigence), 80 h. In a few lines:
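T-47D cells monitored by electrical impedance (xCELLigence) with compound present throughout; 80 h timepoint, positive-direction fitting versus DMSO. Eight-point 1:4 dilutions from 100 uM final, duplicate plates.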

Assay [2] in a line: APR_HepG2_CellCycleArrest_24hr: Apredica 24-hour HepG2 Assay for Cell Cycle Arrest (AID 2282905).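 Also: cell cycle arrest scored as ratio of 2N to 4N nuclear DNA content.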 Particulars: imaging, actives raise or lower the signal. The gist of the method: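 Cell cycle arrest is scored from nuclear DNA content measured by high-content imaging of Hoechst 33342-stained HepG2 cells following 24-hour treatment at ten concentrations up to 200 uM, with DMSO as baseline.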

Assay [3] is described as follows: APR_HepG2_NuclearSize_24hr: Apredica 24-hour HepG2 Assay for Nuclear Size (AID 2282907). The conditions noted are these: high-content imaging, actives raise or lower the signal. The gist of the method:
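Compounds in DMSO (final 0.5%) were added to human HepG2 hepatoma cells at ten concentrations up to 200 uM for 24 hr. Fixed nuclei were stained with Hoechst 33342, and nuclear diameter was quantified from automated images.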

The nature of assay [4]: APR_HepG2_CellLoss_24hr: Apredica 24-hour HepG2 Assay for Cell Loss (AID 2282908).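 As to AC50: fit in both directions so a hit may be cell loss or gain.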 Particulars: high-content imaging. The gist of the method:
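Cell number is quantified by fluorescence imaging of Hoechst 33342-stained nuclei following dosing at 0.39–200 uM in 0.5% DMSO. Curves are fitted in both directions from the DMSO baseline.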

Assay [5] in a line: APR_HepG2_MitoticArrest_24hr: Apredica 24-hour HepG2 Assay for Mitotic Arrest (AID 2282910). Particulars: high-content imaging, actives raise or lower the signal. The gist of the method:
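Compounds are dosed onto HepG2 cells across ten concentrations up to 200 uM for 24 hr. Cells are then fixed in 3.7% formaldehyde, permeabilised, and labelled for phospho-histone H3 and nuclei; images are scored by cell cycle analysis and fitted bidirectionally relative to DMSO.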

A short description of assay [6]: APR_HepG2_MitoMembPot_24hr: Apredica 24-hour HepG2 Assay for Mitochondrial Membrane Potential (AID 2282911). The conditions noted are these: imaging, actives raise or lower the signal. In a few lines:
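HepG2 cells exposed 24 h to 0.39–200 uM compounds in duplicate, 0.5% v/v DMSO final. MitoTracker Red CMXRos 250 nM loaded 30 min before formaldehyde fixation; high-content imaging at 20x, bidirectional fit versus DMSO.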

A short description of assay [7]: APR_HepG2_MitoMass_24hr: Apredica 24-hour HepG2 Assay for Mitochondrial Mass (AID 2282912). The conditions noted are these: high-content imaging, actives raise or lower the signal. The gist of the method:
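The liver line HepG2 was dosed in duplicate across a 0.39–200 uM series, with final DMSO held at 0.5% v/v, and harvested at 24 hr. High-content imaging measured mitochondrial dye staining.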

Assay [8] is described as follows: APR_HepG2_p53Act_24hr: Apredica 24-hour HepG2 Assay for p53 Activation (AID 2282913).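 Also: p53 protein immunofluorescence averaged per cell in HepG2 with Hoechst nuclei.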 Particulars: high-content imaging, actives raise or lower the signal. The gist of the method:
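HepG2 cells exposed 24 h to compounds at 0.39–200 uM in duplicate, 0.5% v/v DMSO final; fixed, permeabilized, stained with anti-p53 antibody and Hoechst 33342; fluorescence imaging; bidirectional curve fit versus DMSO.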

Assay [9] is described as follows: APR_HepG2_CellCycleArrest_72hr: Apredica 72-hour HepG2 Assay for Cell Cycle Arrest (AID 2282914). Particulars: high-content imaging, actives raise or lower the signal. The gist of the method: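 HepG2 cells exposed 72 h in duplicate to 0.39–200 uM compound, 0.5% DMSO final. Formaldehyde-fixed, Hoechst 33342-stained nuclei imaged at 20x, six fields per well; DNA content per valid cell quantified by cell-cycle image analysis, bidirectional fit versus DMSO.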

The nature of assay [10]: APR_HepG2_CellLoss_72hr: Apredica 72-hour HepG2 Assay for Cell Loss (AID 2282915). The conditions noted are these: high-content imaging. The gist of the method: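 Cell number comes from Hoechst 33342-labelled nuclei, imaged at 20x after 3.7% formaldehyde fixation. Dosing was 0.39–200 uM, ten concentrations in duplicate, 0.5% DMSO final, for 72 h. Bidirectional fit relative to DMSO baseline.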

Assay [11] in a line: APR_HepG2_P-H2AX_72hr: Apredica 72-hour HepG2 Assay for H2AX Phosphorylation (AID 2282916).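 Also: phospho-histone H2A.x immunostain intensity per cell marking DNA damage.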 Particulars: imaging, actives raise or lower the signal. In a few lines:
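Following 72 hr treatment with 0.39–200 uM compound, HepG2 cells were formaldehyde-fixed, permeabilized and stained for phospho-H2A.x; signal was measured by high-content imaging and fitted bidirectionally against DMSO controls.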

A short description of assay [12]: APR_HepG2_MitoMembPot_72hr: Apredica 72-hour HepG2 Assay for Mitochondrial Membrane Potential (AID 2282917). The conditions noted are these: imaging, actives raise or lower the signal. In a few lines:
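Membrane potential read by MitoTracker Red CMXRos (250 nM, 30 min, pre-fixation) fluorescence imaging of HepG2 after 72 hr exposure. Ten concentrations, 0.39–200 uM, duplicate wells, 0.5% DMSO; fitted in both directions against DMSO baseline.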

Assay [13] in a line: APR_HepG2_MitoticArrest_72hr: Apredica 72-hour HepG2 Assay for Mitotic Arrest (AID 2282918). The conditions noted are these: high-content imaging, actives raise or lower the signal. The gist of the method: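 HepG2 cells treated 72 h at 0.39–200 uM, 0.5% DMSO final; formaldehyde-fixed, stained with Hoechst 33342 and phospho-histone H3 antibody, imaged by high-content fluorescence; bidirectional fit versus DMSO.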

A short description of assay [14]: APR_HepG2_MicrotubuleCSK_72hr: Apredica 72-hour HepG2 Assay for Microtubule CSK Stabilty (AID 2282919). Particulars: HepG2 microtubule cytoskeleton, high-content imaging, actives raise or lower the signal. In a few lines:
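Read-out is tubulin fluorescence intensity from high-content imaging of HepG2 cells, with nuclei identified by Hoechst 33342. Treatment lasts 72 h at 0.39–200 uM, and curves are fitted bidirectionally against the DMSO negative control.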

Assay [15] in a line: APR_HepG2_P-H2AX_24hr: Apredica 24-hour HepG2 Assay for H2AX Phosphorylation (AID 2282920). Particulars: high-content imaging, actives raise or lower the signal. The gist of the method: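 HepG2 cells dosed 24 h at 0.39–200 uM (10 points, duplicate, 0.5% DMSO final). Formaldehyde-fixed and permeabilized, then immunostained for phospho-H2A.x with Hoechst. Fluorescence quantified by high-content imaging, fitted bidirectionally versus DMSO.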

The nature of assay [16]: APR_HepG2_StressKinase_72hr: Apredica 72-hour HepG2 Assay for Stress Kinase (AID 2282921). Particulars: HepG2 stress kinase (phospho-c-Jun) imaging, actives raise or lower the signal. In a few lines:
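Fluorescence intensity of Cy3-tagged anti-phospho-c-Jun antibody, quantified per cell from Hoechst-defined nuclei across six images per well, served as the read-out following 72 h exposure (0.39–200 uM, 0.5% v/v DMSO).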

Assay [17] in a line: APR_HepG2_StressKinase_24hr: Apredica 24-hour HepG2 Assay for Stress Kinase (AID 2282922). The conditions noted are these: HepG2 stress kinase (phospho-c-Jun) imaging, actives raise or lower the signal. In a few lines:
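HepG2, 24 hr dosing, 0.39–200 uM in duplicate, 0.5% DMSO; formaldehyde fix (3.7%), 0.5% Triton X-100; anti-phospho-c-Jun + Cy3 secondary, Hoechst counterstain; ArrayScan imaging; bidirectional curve fit vs DMSO baseline.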

Assay [18] in a line: APR_HepG2_p53Act_72hr: Apredica 72-hour HepG2 Assay for p53 Activation (AID 2282923).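 Also: average cellular p53 protein immunofluorescence intensity in HepG2 cells.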 Particulars: high-content imaging, actives raise or lower the signal. The gist of the method:
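HepG2 monolayers receive test compounds in duplicate at ten concentrations (0.39 through 200 uM) for 72 hr. They are then formaldehyde-fixed, antibody-labelled for p53, Hoechst-stained and imaged, with activity fitted bidirectionally versus DMSO.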

Assay [19] in a line: APR_HepG2_MitoMass_72hr: Apredica 72-hour HepG2 Assay for Mitochondrial Mass (AID 2282924).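 Also: MitoTracker Red CMXRos stain intensity per cell imaged as mitochondrial mass.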 Particulars: high-content imaging, actives raise or lower the signal. The gist of the method: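 HepG2, 72 hr cmpd, 10 conc 0.39–200 uM in dup, DMSO 0.5% v/v. MitoTracker Red CMXRos 250 nM 30 min pre-fix; formaldehyde 3.7% fix 30 min RT. HCS imaging, gain/loss fit vs DMSO.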

Results filed as inconclusive are left out. Activity calls are given as the source filed them. The calls were made as follows, unless noted: active = hit-call score of the fitted dose curve at least 0.9, where 1 is the maximum; inactive = score below 0.9.

As for `COCC(C)O` (configuration not stated), the outcome in assay [1], in assay [2], in assay [3], in assay [4], in assay [5] and in assay [7] was inactive. The result in [8], in [9], in [10], in [11], in assay [12] and in [13] was inactive. For the same compound, the result in assay [14], in assay [15], in assay [16], in assay [17], in assay [18] and in [19] was inactive. Moreover, in [6], the AC50 was 0.0477 µM (active).

Regarding `Cc1cc(C)c(O)c(C)c1`, the compound was called inactive in assay [1], in assay [2], in [3], in assay [4], in assay [5] and in assay [6]. Also, the outcome in assay [7], in [8], in [9], in [10], in assay [11] and in assay [12] was inactive. The call in assay [13], in [14], in assay [15], in assay [16], in [17] and in assay [18] was inactive. Moreover, the compound was called inactive in assay [19].

Take `CCCOc1sc(C(=O)N2CCC(c3cc(CN)ccc3F)CC2)c(C)c1Br`: the call in [1], in assay [3], in [7], in assay [9] and in [12] was inactive. The AC50 in [2] is 22.3 µM (active); in [4] it was 6.74 µM (active); in assay [5], 5.77 µM (active); in [6], 7.27 µM (active); in assay [8], 4.2 µM (active); in assay [10], 7.86 µM (active). In addition, the AC50 is 22.7 µM (active) in assay [11]; 5.79 µM (active) in [13]; 6.58 µM (active) in assay [14]; 4.23 µM (active) in [15]; 32.1 µM (active) in [16]; 47.1 µM (active) in [18]. In assay [19], the AC50 was 44.5 µM (active).

For the compound `CCCCOCCO`, the compound was called inactive in assay [1], in assay [2], in assay [3], in assay [4], in [5] and in [6]. Further, the result in assay [7], in assay [8], in assay [9], in assay [10], in [11] and in [12] was inactive. The compound was classed as inactive in assay [13], in [14], in assay [15], in assay [16], in [17] and in [18]. Further, in assay [19], the compound was classed as inactive.

With `N#C[C@@H]1CC(F)(F)CN1C(=O)CNC1CC2CCC(C1)N2c1ncccn1` (some centres not stated), in [1], the AC50 was 4 µM (active). Also, the call in assay [2], in assay [3], in [4], in [5], in assay [6] and in assay [7] was inactive. Besides, the compound was called inactive in assay [8], in assay [9], in assay [10], in [11], in assay [12] and in assay [13]. The outcome in assay [14], in assay [15], in [16], in assay [17], in assay [18] and in [19] was inactive.

In the case of `CCCCCCCCC(=O)O`, the result in assay [1], in assay [2], in assay [3], in assay [4], in assay [5] and in assay [6] was inactive. Further, the result in assay [7], in assay [8], in assay [9], in assay [10], in [11] and in [12] was inactive. Besides, the outcome in assay [13], in assay [14], in assay [15], in [16], in [18] and in assay [19] was inactive.

Broadly, the AC50 is the concentration giving half of the maximal activity seen.

The values above are taken from PubChem BioAssay (EPA / NIEHS).
